In PubChem BioAssay (NCI):
Compounds without any hit were thinned out: in the full panel of roughly 83,000, 20% have a hit.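 Negative percent growth values reflect cell death: -40 means 40% of the cells present at the start died, and -100 means all died.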 Calls of active or inactive are those of the source. Rule for the calls: active = growth percent below 10; inactive = the rest.

Assays:
Assay in all cases: NCI-60 one-dose screen, 48 h (100 = growth as untreated, 0 = no growth, -100 = all killed)
Details in all cases: 10 µM unless noted
NCI-H23 lung = system: NCI-H23 lung
NCI-H226 lung = system: NCI-H226 lung
NCI-H322M lung = system: NCI-H322M lung
HOP-62 NSCLC = system: HOP-62 NSCLC
HOP-92 NSCLC = system: HOP-92 NSCLC
NCI-H522 lung = system: NCI-H522 lung
A549/ATCC NSCLC = system: A549/ATCC NSCLC
786-0 renal = system: 786-0 renal
COLO 205 colon = system: COLO 205 colon
NCI-H460 lung = system: NCI-H460 lung

Measured: growth

COc1ccc2c(c1OC)OCC(CN(C)C)C2=O (configuration not stated)
active: NCI-H522 lung -81% | COLO 205 colon -75.2%
inactive: NCI-H23 lung 104% | NCI-H226 lung 97.6% | NCI-H322M lung 111% | HOP-62 NSCLC 100% | HOP-92 NSCLC 52.1% | A549/ATCC NSCLC 98.9% | 786-0 renal 92.7%

O=[N+]([O-])CC(O)c1ccccc1 (configuration not stated)
inactive: NCI-H23 lung 93.1% | NCI-H226 lung 97.9% | NCI-H322M lung 118% | HOP-62 NSCLC 100% | NCI-H460 lung 101% | NCI-H522 lung 97.3% | 786-0 renal 80.3% | COLO 205 colon 113%

COc1cc(-c2ccc(-[n+]3nc(-c4ccc([N+](=O)[O-])cc4)nn3-c3ccc([N+](=O)[O-])cc3)c(OC)c2)ccc1-[n+]1nc(-c2ccc([N+](=O)[O-])cc2)nn1-c1ccc([N+](=O)[O-])cc1
inactive: NCI-H23 lung 26.1% | NCI-H322M lung 44.3% | A549/ATCC NSCLC 11.8%
active: NCI-H226 lung -32.5% | HOP-62 NSCLC -59.7% | NCI-H460 lung 3.02% | 786-0 renal 0.457% | COLO 205 colon -69%

CCCCCCCCCCCCNCCCc1ccccc1
active: COLO 205 colon -50.8%
inactive: NCI-H23 lung 89.2% | NCI-H226 lung 96.6% | NCI-H322M lung 91.1% | HOP-62 NSCLC 95% | NCI-H460 lung 83.9% | NCI-H522 lung 63.6% | 786-0 renal 69.4%

CCNc1nnnn1CC
inactive: NCI-H23 lung 107% | NCI-H226 lung 102% | NCI-H322M lung 105% | HOP-62 NSCLC 110% | NCI-H460 lung 106% | NCI-H522 lung 106% | A549/ATCC NSCLC 113% | COLO 205 colon 109%

O=C1/C(=C/c2ccccc2)CCC/C1=C\c1ccccc1
inactive: NCI-H23 lung 88% | NCI-H226 lung 96% | NCI-H322M lung 94.9% | HOP-62 NSCLC 109% | NCI-H460 lung 103% | NCI-H522 lung 78.7% | A549/ATCC NSCLC 98.8% | 786-0 renal 87.7% | COLO 205 colon 127%

CC12CCC(O)CC1=CCC1C2CCC2(C)C3=NN=CC3CC12 (configuration not stated)
inactive: NCI-H23 lung 101% | NCI-H226 lung 105% | NCI-H322M lung 118% | HOP-62 NSCLC 101% | NCI-H460 lung 125% | A549/ATCC NSCLC 104% | 786-0 renal 112% | COLO 205 colon 112%

CN(C)c1ccc(/C=C/c2sc3ccc4ccccc4c3[n+]2C)cc1
active: NCI-H23 lung -25.9% | NCI-H226 lung -29.4% | NCI-H322M lung -10.5% | HOP-62 NSCLC -73.3% | NCI-H460 lung -40.9% | A549/ATCC NSCLC -14% | 786-0 renal -90.8% | COLO 205 colon -85.8%

COc1ccc(C(OCC2OC(n3ccc(NC(=O)c4ccccc4)nc3=O)C(O)C2O)(c2ccccc2)c2ccccc2)cc1 (configuration not stated)
inactive: NCI-H23 lung 54.8% | NCI-H226 lung 29.9% | NCI-H322M lung 109% | HOP-62 NSCLC 85.3% | NCI-H460 lung 15.5% | NCI-H522 lung 67.9% | A549/ATCC NSCLC 28.1% | 786-0 renal 52.5% | COLO 205 colon 39.5%

Cc1cc(C)c([I+]c2c(C)cc(C)cc2C)c(C)c1
active: NCI-H23 lung -29.1% | NCI-H226 lung -1.55% | HOP-62 NSCLC -78.3% | NCI-H460 lung 1.11% | NCI-H522 lung -66.8% | A549/ATCC NSCLC 6.93% | 786-0 renal -89.6% | COLO 205 colon -94.4%
inactive: NCI-H322M lung 46.5%

CCCCCCCCCCCC[n+]1ccc2ccccc2c1
active: NCI-H23 lung -33.4% | NCI-H226 lung 4.19% | HOP-62 NSCLC -33.2% | NCI-H460 lung -13.5% | NCI-H522 lung -39.2% | A549/ATCC NSCLC 6.68% | 786-0 renal -62.8% | COLO 205 colon -80.2%
inactive: NCI-H322M lung 17%

c1ccc2sc(SSN3CC4CCC(CC4)C3)nc2c1
inactive: NCI-H23 lung 107% | NCI-H226 lung 100% | NCI-H322M lung 96% | HOP-62 NSCLC 119% | NCI-H460 lung 115% | HOP-92 NSCLC 110% | 786-0 renal 129% | COLO 205 colon 128%

CC[n+]1ccc(Nc2ccc(NC(=O)c3ccc(Nc4cc[n+](CC)c5ccc([N+](=O)[O-])cc45)cc3)cc2)cc1
inactive: NCI-H23 lung 81.8% | NCI-H226 lung 92.8% | NCI-H322M lung 96.8% | HOP-62 NSCLC 92.8% | NCI-H460 lung 77% | A549/ATCC NSCLC 66.1% | 786-0 renal 101% | COLO 205 colon 69.8%

N#Cc1c2ccccc2nc2ccccc12
inactive: NCI-H23 lung 100% | NCI-H226 lung 93.8% | NCI-H322M lung 110% | HOP-62 NSCLC 108% | NCI-H460 lung 101% | NCI-H522 lung 101% | A549/ATCC NSCLC 92.8% | 786-0 renal 97.7% | COLO 205 colon 107%

S=C(S)OCN1CCOCC1
active: NCI-H522 lung 1.59%
inactive: NCI-H23 lung 93.8% | NCI-H226 lung 97% | NCI-H322M lung 98% | HOP-62 NSCLC 108% | HOP-92 NSCLC 86.4% | A549/ATCC NSCLC 91.6% | 786-0 renal 108% | COLO 205 colon 20.7%

CCCCCC[C@@H](O)C/C=C\CCCCCCCC(=O)OCCOC
inactive: NCI-H23 lung 101% | NCI-H226 lung 101% | NCI-H322M lung 104% | HOP-62 NSCLC 88.9% | NCI-H460 lung 107% | HOP-92 NSCLC 79.2% | A549/ATCC NSCLC 94.3% | COLO 205 colon 115%

O=C1C=CC(=O)c2c(O)c(CO)c(CO)c(O)c21
inactive: NCI-H23 lung 89.2% | NCI-H226 lung 110% | NCI-H322M lung 119% | HOP-62 NSCLC 109% | NCI-H460 lung 102% | A549/ATCC NSCLC 99.5% | 786-0 renal 93.7% | COLO 205 colon 12%

CCN(CC)CC(O)CNc1ccc(NCC2CO2)c2c1C(=O)c1ccccc1C2=O (configuration not stated)
active: NCI-H23 lung -43% | NCI-H226 lung 0.0591% | NCI-H322M lung -16.7% | HOP-62 NSCLC -34.9% | NCI-H460 lung -43.9% | NCI-H522 lung -74.1% | A549/ATCC NSCLC 7.32% | 786-0 renal -21.7% | COLO 205 colon -40.8%

OC(c1cc2ccc(C(F)(F)F)cc2c2cc(C(F)(F)F)ccc12)C1CCCCN1 (configuration not stated)
active: NCI-H23 lung -95.8% | NCI-H226 lung -71.4% | NCI-H322M lung -91.5% | HOP-62 NSCLC -100% | NCI-H460 lung -100% | NCI-H522 lung -87.7% | A549/ATCC NSCLC -97% | 786-0 renal -85% | COLO 205 colon -100%

NC(=S)N/N=C\c1nccc2c(C(F)(F)F)cccc12
active: NCI-H226 lung -0.105% | NCI-H322M lung 4.15% | HOP-62 NSCLC -5.75% | NCI-H460 lung 0.121% | NCI-H522 lung -30.5% | A549/ATCC NSCLC 3.44% | 786-0 renal -24.7%
inactive: NCI-H23 lung 13.4% | COLO 205 colon 17.8%

C/C(=N/NC(N)=S)c1ccc(C)cc1
inactive: NCI-H23 lung 95.4% | NCI-H226 lung 83.5% | NCI-H322M lung 106% | HOP-62 NSCLC 87.8% | NCI-H460 lung 100% | NCI-H522 lung 94.5% | A549/ATCC NSCLC 87.6% | 786-0 renal 101% | COLO 205 colon 99.1%

Cc1nnc(N/N=C/c2ccc([N+](=O)[O-])o2)[nH]c1=O
active: HOP-92 NSCLC -35.8% | COLO 205 colon -56.5%
inactive: NCI-H23 lung 22.6% | NCI-H226 lung 16.2% | NCI-H322M lung 16.6% | HOP-62 NSCLC 11.3% | NCI-H522 lung 17.1% | A549/ATCC NSCLC 28.5% | 786-0 renal 14.9%

Nc1cc(-c2ccccc2)ccc1O
inactive: NCI-H23 lung 101% | NCI-H226 lung 112% | NCI-H322M lung 87.2% | HOP-62 NSCLC 122% | NCI-H460 lung 102% | A549/ATCC NSCLC 65.7% | 786-0 renal 97.8% | COLO 205 colon 110%

O=C1CSC(=S)N1Cc1cccnc1
inactive: NCI-H23 lung 101% | NCI-H226 lung 109% | NCI-H322M lung 85.7% | HOP-62 NSCLC 78.4% | HOP-92 NSCLC 83.9% | NCI-H522 lung 36.8% | A549/ATCC NSCLC 95.4% | 786-0 renal 44.6% | COLO 205 colon 53.6%

c1csc(-c2[nH]nc3c2CCc2ccccc2-3)c1
active: COLO 205 colon -11.2%
inactive: NCI-H23 lung 95.8% | NCI-H226 lung 80.9% | NCI-H322M lung 55.4% | HOP-62 NSCLC 91.1% | NCI-H460 lung 55% | NCI-H522 lung 101% | A549/ATCC NSCLC 89.1% | 786-0 renal 103%

O=[N+]([O-])c1cc(-c2ccccc2)c(O)c([N+](=O)[O-])c1
active: HOP-92 NSCLC 3.74%
inactive: NCI-H23 lung 83.7% | NCI-H226 lung 82.5% | NCI-H322M lung 126% | HOP-62 NSCLC 92.5% | NCI-H460 lung 65.9% | A549/ATCC NSCLC 86.8% | COLO 205 colon 106%

O=C1C=CC(=O)N1c1ccccc1
active: NCI-H522 lung -51.8%
inactive: NCI-H23 lung 98.2% | NCI-H226 lung 87.7% | NCI-H322M lung 110% | HOP-62 NSCLC 92% | NCI-H460 lung 110% | A549/ATCC NSCLC 102% | 786-0 renal 94.5%

O=C1C=CC(=O)N1C1CCCCCCCCCCC1
active: NCI-H522 lung 7.03%
inactive: NCI-H23 lung 89.9% | NCI-H226 lung 82.9% | NCI-H322M lung 95.3% | HOP-62 NSCLC 101% | NCI-H460 lung 106% | A549/ATCC NSCLC 91.6% | 786-0 renal 94.6% | COLO 205 colon 52.4%

Nc1ccc(C(=O)/C=C/c2ccccc2)cc1
inactive: NCI-H23 lung 96.5% | NCI-H226 lung 105% | NCI-H322M lung 90.8% | NCI-H460 lung 100% | HOP-92 NSCLC 88.3% | NCI-H522 lung 80.8% | A549/ATCC NSCLC 91.5% | 786-0 renal 86.2% | COLO 205 colon 119%

CCCCCC/C=C1\CCC(CN2CCCC2)C1=O (configuration not stated)
inactive: NCI-H23 lung 99.9% | NCI-H226 lung 95.5% | NCI-H322M lung 106% | NCI-H460 lung 102% | HOP-92 NSCLC 90.5% | A549/ATCC NSCLC 93% | 786-0 renal 77.4%

CCCCCCCCCCCCCCCCCC[S+](C)CC (configuration not stated)
active: COLO 205 colon -38%
inactive: NCI-H23 lung 36.3% | NCI-H226 lung 17.5% | HOP-62 NSCLC 15.6% | NCI-H460 lung 33.6% | HOP-92 NSCLC 27.3% | NCI-H522 lung 30.2% | A549/ATCC NSCLC 42.3% | 786-0 renal 29.1%

O=[N+]([O-])c1ccc(C(Br)c2ccc([N+](=O)[O-])cc2)cc1
active: NCI-H522 lung -40.3%
inactive: NCI-H23 lung 79.5% | NCI-H226 lung 99.6% | NCI-H322M lung 114% | HOP-62 NSCLC 105% | HOP-92 NSCLC 86.1% | A549/ATCC NSCLC 100% | 786-0 renal 108% | COLO 205 colon 88.3%

O=C1C(=O)c2cccnc2-c2ncccc21
active: NCI-H23 lung -68.3% | NCI-H226 lung -28.7% | HOP-62 NSCLC -44.7% | HOP-92 NSCLC -36.9% | NCI-H522 lung 5.23% | A549/ATCC NSCLC 6.49% | 786-0 renal -94.1% | COLO 205 colon -88.5%
inactive: NCI-H322M lung 20.5%
